According to PubChem BioAssay AID1240 (Sanford-Burnham Center for Chemical Genomics, 2008):
The campaign covered roughly 50,000 compounds. About 800 (1.6%) showed an effect of 50% or more. The list comes from a sample in which strong results are over-represented; it also holds similar structures and randomly drawn compounds.

Molecular target: Bcl-2-like protein 10 (Homo sapiens) (UniProt Q9HD36)
Test: TR3 peptide-Bcl-B binding displacers, biochemical primary FP assay, phenotype converters (AID 1240);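 note: 0% = Bcl-B with tracer peptide and DMSO and 100% = tracer peptide lacking Bcl-B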
Settings: GST-Bcl-B / FITC-TR3 peptide fluorescence polarization; stronger effect = higher value; compound at 3.75 mg/L

Bcl-2-like protein 10 (Homo sapiens), sequence (Q9HD36 whole entry, looked up): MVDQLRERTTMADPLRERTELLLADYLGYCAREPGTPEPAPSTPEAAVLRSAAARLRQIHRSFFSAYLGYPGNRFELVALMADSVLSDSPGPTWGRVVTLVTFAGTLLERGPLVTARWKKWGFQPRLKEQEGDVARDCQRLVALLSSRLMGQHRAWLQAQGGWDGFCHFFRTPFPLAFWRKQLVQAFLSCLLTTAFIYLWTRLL

Question: Which displacement does the source give for `O=C(O)C1C2CCC(O2)C1C(=O)N1CCN(c2ccc(F)cc2)CC1` (configuration not stated) here?
Answer: -9.7%

Question: With `COc1ccc(/C=C2\N=C(c3ccccc3F)OC2=O)c(OC)c1` as the compound, how does the displacement read?
Answer: 72.1%

Question: How did the displacement turn out when `C=CCOC(=O)C1=C(C)NC(=S)NC1c1ccccc1OCC` (configuration not stated) was run?
Answer: 2.1%

Question: `O=C(CSCC(=O)Nc1cccc(C(F)(F)F)c1)Nc1ccccc1` was tested. Which displacement did it give?
Answer: -10.4%

Question: Which displacement does the source give for `O=C1C2C(c3ccc(Cl)cc3)OC3(C(=O)c4ccccc4C3=O)C2C(=O)N1c1ccc(F)c([N+](=O)[O-])c1` (configuration not stated) here?
Answer: 5.6%

Question: `O=C(Nc1ccccc1)C1C2/C=C\CCCCC21` (configuration not stated) was tested. Which displacement did it give?
Answer: -10.2%

Question: For `CC(=O)n1cc(Nc2ccccc2C(=O)O)c2ccccc21`, which displacement is on record?
Answer: -3%

Question: Which displacement does the source give for `O=C(N=Nc1c(O)[nH]c2ccc([N+](=O)[O-])cc12)c1ccc2c(c1)OCO2` here?
Answer: 75.1%

Question: Which displacement does the source give for `Cc1ccccc1-n1c(C)cc(/C=N/NC(=O)CN2CCOCC2)c1C` here?
Answer: -22.2%

Question: `O=C(NC1CCN(Cc2ccccc2)CC1)c1ccc(F)cc1` was tested. Which displacement did it give?
Answer: 2.6%

Question: `O=C1N=C(N=Nc2c(O)[nH]c3ccccc23)S/C1=C/c1ccc(Br)cc1` was tested. Which displacement did it give?
Answer: 8.9%

Question: For `O=C(Nc1nc(-c2ccc([N+](=O)[O-])cc2)cs1)c1ccccc1F`, which displacement is on record?
Answer: 113%

Question: With `Cc1cc([N+](=O)[O-])ccc1-c1ccc(C(=O)Nc2ccc(Cl)cc2)o1` as the compound, how does the displacement read?
Answer: 45.8%

Question: How did the displacement turn out when `Cc1ccc(-c2cc(-c3ccncc3)c(C#N)c(N)c2C#N)cc1` was run?
Answer: 21.2%

Question: How did the displacement turn out when `Cc1ccc(-c2nc3cc(NC(=O)COc4ccccc4C)ccc3o2)cc1` was run?
Answer: -6.6%

Question: For `CCCOc1cccc(C(=O)Nc2ccc3c4c(cccc24)CC3)c1`, which displacement is on record?
Answer: 88.7%

Question: `COc1ccccc1N1C(=O)/C(=C/c2ccc(N(C)C)cc2)SC1=S` was tested. Which displacement did it give?
Answer: -8.2%

Question: With `Cc1c(N2C(=O)/C(=C/c3cccs3)SC2=S)c(=O)n(-c2ccccc2)n1C` as the compound, how does the displacement read?
Answer: 8.6%

Question: `COCCNC(=O)c1nn2c(C(F)(F)F)cc(-c3ccc(OC)cc3)nc2c1Cl` was tested. Which displacement did it give?
Answer: -2.4%

Question: `CSc1nc2sc3c(c2c(=O)[nH]1)CCN(Cc1ccccc1)C3` was tested. Which displacement did it give?
Answer: 81%

Question: Which displacement does the source give for `NC(=O)c1ccc(Sc2nc3ccccc3s2)c([N+](=O)[O-])c1` here?
Answer: 1.4%

Question: For `C=CCOC(=O)C1=C(C)NC(C)=C(C(=O)OCC=C)C1c1ccc(C)o1`, which displacement is on record?
Answer: 12.2%

Question: Which displacement does the source give for `O=C(Cn1cc(/C=C2/C(=O)NC(=S)N(c3ccccc3)C2=O)c2ccccc21)Nc1ccccc1` here?
Answer: 143%

Question: For `Cc1cc([N+](=O)[O-])ccc1NCc1cccc(C(F)(F)F)c1`, which displacement is on record?
Answer: 2.6%

Question: How did the displacement turn out when `OCc1c(O)cnc2ccccc12` was run?
Answer: 19.4%

Question: For `N#C/C(=C/c1ccc(-c2cc(Cl)ccc2Cl)o1)C(=O)O`, which displacement is on record?
Answer: 2%

Question: Which displacement does the source give for `Clc1ccc(-c2noc(CCc3ccccc3)n2)cc1` here?
Answer: 13.2%
